Test results as given in the supplement of paper PMC9492666.
Where a name gives a salt, the structure may show the parent alone.

system: MDA-MB-231; assay: relative cell viability, compound + erastin, vs DMSO (fraction of DMSO control); higher = less growth inhibition; details: 72 h
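Note: viability read by CCK-8 kit in 96-well plates, part of a combination screen pairing lipid-metabolism-targeting compounds with erastin.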

| Structure (SMILES) | relative cell viability |
| --- | --- |
| O=C(CBr)c1ccc(O)cc1 [PTP Inhibitor I] + CCOc1ccccc1-n1c(C(C)N2CCN(C(=O)COc3ccc(Cl)cc3)CC2)nc2ccccc2c1=O [erastin] | 0.64 |
| Cn1nc(C(=O)N(Cc2ccccc2)Cc2ccc(C(=O)O)cc2)c2c1-c1cc(Cl)ccc1OC2 [Nidufexor] + CCOc1ccccc1-n1c(C(C)N2CCN(C(=O)COc3ccc(Cl)cc3)CC2)nc2ccccc2c1=O [erastin] | 0.771 |
| C[C@]12CC[C@@H](O)C[C@@H]1CC[C@@H]1[C@@H]2CC[C@]2(C)C(=O)CC[C@@H]12 [Androsterone] + CCOc1ccccc1-n1c(C(C)N2CCN(C(=O)COc3ccc(Cl)cc3)CC2)nc2ccccc2c1=O [erastin] | 0.564 |
| Cc1nc(Nc2cnn(C3CCNCC3)c2)nc2c1N(C)C(=O)c1cc3ccccc3cc1N2C + CCOc1ccccc1-n1c(C(C)N2CCN(C(=O)COc3ccc(Cl)cc3)CC2)nc2ccccc2c1=O [erastin] | 0.421 |
| CC[C@@H]1/C=C(\C)C[C@H](C)C[C@H](OC)[C@H]2O[C@@](O)(C(=O)C(=O)N3CCCC[C@H]3C(=O)O[C@H](/C(C)=C/[C@@H]3CC[C@@H](O)[C@H](OC)C3)[C@H](C)[C@@H](O)CC1=O)[C@H](C)C[C@@H]2OC [Ascomycin] + CCOc1ccccc1-n1c(C(C)N2CCN(C(=O)COc3ccc(Cl)cc3)CC2)nc2ccccc2c1=O [erastin] | 0.303 |
| CC(c1cc2ccccc2s1)N(O)C(N)=O (stereo not drawn) [Zileuton] + CCOc1ccccc1-n1c(C(C)N2CCN(C(=O)COc3ccc(Cl)cc3)CC2)nc2ccccc2c1=O [erastin] | 0.595 |
| O=C(CCCCc1ccc2c(c1)OCO2)N1CCCCC1 + CCOc1ccccc1-n1c(C(C)N2CCN(C(=O)COc3ccc(Cl)cc3)CC2)nc2ccccc2c1=O [erastin] | 0.35 |
| CC(C)c1c(C(=O)Nc2ccccc2)c(-c2ccccc2)c(-c2ccc(F)cc2)n1CC[C@@H](O)C[C@@H](O)CC(=O)O [Atorvastatin Calcium] + CCOc1ccccc1-n1c(C(C)N2CCN(C(=O)COc3ccc(Cl)cc3)CC2)nc2ccccc2c1=O [erastin] | 0.337 |
| Cc1cc(=O)oc2c(O)c(O)ccc12 [7,8-Dihydroxy-4-methylcoumarin] + CCOc1ccccc1-n1c(C(C)N2CCN(C(=O)COc3ccc(Cl)cc3)CC2)nc2ccccc2c1=O [erastin] | 0.881 |
| CC1(N)CCN(c2cnc(-c3cccc(Cl)c3Cl)c(N)n2)CC1 [SHP099 hydrochloride] + CCOc1ccccc1-n1c(C(C)N2CCN(C(=O)COc3ccc(Cl)cc3)CC2)nc2ccccc2c1=O [erastin] | 0.647 |
| CCCc1cc(-c2nc(-c3ccc(NS(C)(=O)=O)cc3)cs2)ccn1 + CCOc1ccccc1-n1c(C(C)N2CCN(C(=O)COc3ccc(Cl)cc3)CC2)nc2ccccc2c1=O [erastin] | 0.651 |
| CCN(CC)C(=O)N1CCN(C)CC1 [Diethylcarbamazine citrate] + CCOc1ccccc1-n1c(C(C)N2CCN(C(=O)COc3ccc(Cl)cc3)CC2)nc2ccccc2c1=O [erastin] | 0.907 |
| CCCCCC=CC(=O)CCc1ccc(O)c(OC)c1 [6-Shogaol] + CCOc1ccccc1-n1c(C(C)N2CCN(C(=O)COc3ccc(Cl)cc3)CC2)nc2ccccc2c1=O [erastin] | 0.559 |
| CC(C)c1nc(N(C)S(C)(=O)=O)nc(-c2ccc(F)cc2)c1/C=C/[C@@H](O)C[C@@H](O)CC(=O)O [Rosuvastatin] + CCOc1ccccc1-n1c(C(C)N2CCN(C(=O)COc3ccc(Cl)cc3)CC2)nc2ccccc2c1=O [erastin] | 0.781 |
| CC(C)(Oc1ccc(C2CC2(Cl)Cl)cc1)C(=O)O (stereo not drawn) [Ciprofibrate] + CCOc1ccccc1-n1c(C(C)N2CCN(C(=O)COc3ccc(Cl)cc3)CC2)nc2ccccc2c1=O [erastin] | 0.628 |
| C[C@H](CCOc1cccc(CC(=O)O)c1)N(Cc1cccc(C(F)(F)F)c1Cl)CC(c1ccccc1)c1ccccc1 [RGX-104 free Acid] + CCOc1ccccc1-n1c(C(C)N2CCN(C(=O)COc3ccc(Cl)cc3)CC2)nc2ccccc2c1=O [erastin] | 0.488 |
| O=C(Nc1ccccc1)c1cc([N+](=O)[O-])ccc1Cl + CCOc1ccccc1-n1c(C(C)N2CCN(C(=O)COc3ccc(Cl)cc3)CC2)nc2ccccc2c1=O [erastin] | 0.706 |
| Cc1nc(-c2nc(-c3ccc(OC(F)(F)F)cc3)no2)nn1Cc1cccc(N2CCC(S(C)(=O)=O)CC2)c1 + CCOc1ccccc1-n1c(C(C)N2CCN(C(=O)COc3ccc(Cl)cc3)CC2)nc2ccccc2c1=O [erastin] | 0.621 |
| COC(=O)CN(c1ccc(CN(c2ccc(OCc3ccc(C)cc3)c(C(=O)OC)c2)S(=O)(=O)Cc2ccccc2)cc1)S(C)(=O)=O + CCOc1ccccc1-n1c(C(C)N2CCN(C(=O)COc3ccc(Cl)cc3)CC2)nc2ccccc2c1=O [erastin] | 0.643 |

| Structure (SMILES) | relative cell viability |
| --- | --- |
| CN(CCOc1ccc(CC2SC(=O)NC2=O)cc1)c1ccccn1 (stereo not drawn) [Rosiglitazone maleate] + CCOc1ccccc1-n1c(C(C)N2CCN(C(=O)COc3ccc(Cl)cc3)CC2)nc2ccccc2c1=O [erastin] | 0.965 |
| CC(C)C1=CC2=CC[C@@H]3[C@](C)(CCC[C@@]3(C)C(=O)O)[C@H]2CC1 [Abietic Acid] + CCOc1ccccc1-n1c(C(C)N2CCN(C(=O)COc3ccc(Cl)cc3)CC2)nc2ccccc2c1=O [erastin] | 1.04 |
| CCCCCCCCCCCCCCCC(=O)NCCO [Palmidrol] + CCOc1ccccc1-n1c(C(C)N2CCN(C(=O)COc3ccc(Cl)cc3)CC2)nc2ccccc2c1=O [erastin] | 0.938 |
| COc1ccc(-c2cc(=O)c3c(O)c(OC)c(O)cc3o2)cc1OC [Eupatilin] + CCOc1ccccc1-n1c(C(C)N2CCN(C(=O)COc3ccc(Cl)cc3)CC2)nc2ccccc2c1=O [erastin] | 0.617 |
| COC(=O)N(CC(=O)O)Cc1cccc(OCc2nc(-c3ccc(Cl)cc3)oc2C)c1 + CCOc1ccccc1-n1c(C(C)N2CCN(C(=O)COc3ccc(Cl)cc3)CC2)nc2ccccc2c1=O [erastin] | 0.627 |
| CC1=C(/C=C/C(C)=C/C=C/C(C)=C/C=C/C=C(C)/C=C/C=C(C)/C=C/C2=C(C)C(=O)[C@@H](O)CC2(C)C)C(C)(C)C[C@H](O)C1=O [Astaxanthin] + CCOc1ccccc1-n1c(C(C)N2CCN(C(=O)COc3ccc(Cl)cc3)CC2)nc2ccccc2c1=O [erastin] | 1.56 |
| c1cc(-c2cnn3cc(-c4ccc(OCCN5CCCCC5)cc4)cnc23)ccn1 [Dorsomorphin dihydrochloride] + CCOc1ccccc1-n1c(C(C)N2CCN(C(=O)COc3ccc(Cl)cc3)CC2)nc2ccccc2c1=O [erastin] | 0.362 |
| O=C(c1c2ccccc2cc2ccccc12)N1CCC(N2CCC[C@@H](C(=O)N3CCOCC3)C2)CC1 + CCOc1ccccc1-n1c(C(C)N2CCN(C(=O)COc3ccc(Cl)cc3)CC2)nc2ccccc2c1=O [erastin] | 0.483 |
| Cc1cc(SCc2sc(-c3ccc(C(F)(F)F)cc3)nc2C)ccc1OCC(=O)O + CCOc1ccccc1-n1c(C(C)N2CCN(C(=O)COc3ccc(Cl)cc3)CC2)nc2ccccc2c1=O [erastin] | 0.558 |
| CC(C)OC(=O)CCC/C=C\C[C@@H]1[C@@H](CC[C@@H](O)CCc2ccccc2)[C@H](O)C[C@@H]1O [Latanoprost] + CCOc1ccccc1-n1c(C(C)N2CCN(C(=O)COc3ccc(Cl)cc3)CC2)nc2ccccc2c1=O [erastin] | 0.663 |
| O=C(O)c1cc2c(Cl)c(N3CCN(S(=O)(=O)c4c(Cl)cccc4Cl)CC3)ccc2o1 [Vonafexor] + CCOc1ccccc1-n1c(C(C)N2CCN(C(=O)COc3ccc(Cl)cc3)CC2)nc2ccccc2c1=O [erastin] | 0.989 |
| CC(C)CCC[C@@H](C)[C@H]1CC[C@H]2[C@@H]3CCC4=CC(=NO)CC[C@]4(C)[C@H]3CC[C@]12C [Olesoxime] + CCOc1ccccc1-n1c(C(C)N2CCN(C(=O)COc3ccc(Cl)cc3)CC2)nc2ccccc2c1=O [erastin] | 0.663 |
| O=C1c2cccc(O)c2C(=O)c2c(O)cccc21 [Antrapurol] + CCOc1ccccc1-n1c(C(C)N2CCN(C(=O)COc3ccc(Cl)cc3)CC2)nc2ccccc2c1=O [erastin] | 0.903 |
| Fc1ccc(-c2c3cccc(C(F)(F)F)c3nn2Cc2ccc(F)cc2Cl)cc1 + CCOc1ccccc1-n1c(C(C)N2CCN(C(=O)COc3ccc(Cl)cc3)CC2)nc2ccccc2c1=O [erastin] | 0.509 |
| c1cc(-c2cnn3cc(-c4ccc(OCCN5CCCCC5)cc4)cnc23)ccn1 [Dorsomorphin] + CCOc1ccccc1-n1c(C(C)N2CCN(C(=O)COc3ccc(Cl)cc3)CC2)nc2ccccc2c1=O [erastin] | 0.405 |
| Cc1c(C)c2c(c(C)c1O)CCC(C)(COc1ccc(CC3SC(=O)NC3=O)cc1)O2 (stereo not drawn) [Troglitazone] + CCOc1ccccc1-n1c(C(C)N2CCN(C(=O)COc3ccc(Cl)cc3)CC2)nc2ccccc2c1=O [erastin] | 0.669 |
| O=C(CN1CCN(C(=O)c2ccco2)CC1)Nc1cc(C(F)(F)F)ccc1Cl + CCOc1ccccc1-n1c(C(C)N2CCN(C(=O)COc3ccc(Cl)cc3)CC2)nc2ccccc2c1=O [erastin] | 0.463 |
| CC(=O)N1CCN(c2ccc(OCC3COC(Cn4ccnc4)(c4ccc(Cl)cc4Cl)O3)cc2)CC1 (stereo not drawn) [Ketoconazole] + CCOc1ccccc1-n1c(C(C)N2CCN(C(=O)COc3ccc(Cl)cc3)CC2)nc2ccccc2c1=O [erastin] | 0.602 |
| CC(C)OC(=O)C(C(=O)OC(C)C)=C1SC=CS1 [Malotilate] + CCOc1ccccc1-n1c(C(C)N2CCN(C(=O)COc3ccc(Cl)cc3)CC2)nc2ccccc2c1=O [erastin] | 0.644 |
